# Experimental data taken from PubChem BioAssay.
# Calls of active or inactive are those of the source.
# How the values were obtained:
# [1] = adipocyte viability effects, profiling panel, cell-based, 3T3-L1 adipocytes, calcein-AM fluorescence, 48 h, basal (AID 1163); conditions: 3T3-L1 adipocytes viability, higher = more signal
# [2] = HepG2 cell viability effects, profiling panel, calcein-AM fluorescence, 48 h, basal (AID 1164); conditions: higher = more signal
# [3] = MM1S cell viability effects, profiling panel, calcein-AM fluorescence, 48 h, basal (AID 1165); conditions: higher = more signal;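 also: viability of MM1S multiple myeloma cells under basal unstimulated conditions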
# [4] = basal RPMI8226 viability, no added stimulus, profiling panel, cell-based, calcein-AM fluorescence, 48 h, PK04 Diversity Set (AID 1166); conditions: RPMI8226 myeloma viability, higher = more signal;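 also: cells grown under basal conditions without added stimulus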
# [5] = basal HepG2 mitochondrial membrane potential changes, profiling panel, cell-based, JC-1 fluorescence, 24 h, 100 nL compound (AID 1167); conditions: higher = more signal
# [6] = basal 3T3-L1 adipocyte mitochondrial potential changes, profiling panel, cell-based, JC-1 fluorescence, 3T3-L1 adipocytes, 24 h, 100 nL compound (AID 1168); conditions: JC-1 mitochondrial fluorescence, higher = more signal, called active from +8 up or from −8 down
# [7] = basal RPMI8226 mitochondrial membrane potential changes, profiling panel, cell-based, JC-1 fluorescence, 24 h, 100 nL compound (AID 1169); conditions: RPMI8226 myeloma, JC-1 mitochondrial potential fluorescence, higher = more signal
# [8] = basal MM1S mitochondrial membrane potential changes, profiling panel, cell-based, JC-1 fluorescence, 24 h, 100 nL compound (AID 1170); conditions: higher = more signal
# [9] = A549 lung cancer cell viability effects, profiling panel, resazurin fluorescence, 24 h, PK04 Diversity Set (AID 1171); conditions: higher = more signal, called active from +8 up or from −8 down
# [10] = HepG2 liver cancer cell viability effects, profiling panel, resazurin fluorescence, 24 h, PK04 Diversity Set (AID 1172); conditions: higher = more signal
# [11] = basal S. cerevisiae growth modulation, no modifier, primary screen, OD600, strain BY4716, 24 h, basal condition (AID 1173); conditions: OD600, 24 h, higher = more signal, called active from +8 up or from −8 down
# [12] = MM1S myeloma cell viability, profiling panel, resazurin fluorescence, basal, 24 h, PK04 Diversity Set (AID 1174); conditions: higher = more signal, called active from +8 up or from −8 down;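 also: MM1S multiple myeloma cell line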
# [13] = molecular target: Dihydroorotate dehydrogenase (quinone), mitochondrial (Plasmodium falciparum (isolate 3D7)) (UniProt Q08210); test: PfDHODH enzyme inhibitors, primary screen, biochemical, C-terminal His tag, absorbance 600 nm (AID 1175); conditions: DCIP absorbance 600 nm, higher = more signal, called active from +8 up or from −8 down;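 also: recombinant parasite enzyme with a five histidine tag at its C terminus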
# Chain of Dihydroorotate dehydrogenase (quinone), mitochondrial (Plasmodium falciparum (isolate 3D7)) (Q08210 whole entry, looked up): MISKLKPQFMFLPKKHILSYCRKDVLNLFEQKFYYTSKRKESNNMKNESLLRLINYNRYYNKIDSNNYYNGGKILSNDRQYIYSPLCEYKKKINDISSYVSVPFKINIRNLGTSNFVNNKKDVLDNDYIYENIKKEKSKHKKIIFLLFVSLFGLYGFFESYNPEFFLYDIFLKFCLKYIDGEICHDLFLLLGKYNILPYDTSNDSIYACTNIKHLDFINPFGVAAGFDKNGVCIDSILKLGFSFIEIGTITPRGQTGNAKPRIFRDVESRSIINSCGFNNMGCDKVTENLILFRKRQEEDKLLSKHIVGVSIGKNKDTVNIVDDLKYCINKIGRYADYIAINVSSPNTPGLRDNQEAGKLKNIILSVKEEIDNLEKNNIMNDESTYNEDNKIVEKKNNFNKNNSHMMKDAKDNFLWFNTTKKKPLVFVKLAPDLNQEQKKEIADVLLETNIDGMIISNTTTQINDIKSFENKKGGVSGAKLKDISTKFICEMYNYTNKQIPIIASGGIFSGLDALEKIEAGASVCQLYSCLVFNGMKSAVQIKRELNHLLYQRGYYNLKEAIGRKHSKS
# [14] = S. cerevisiae RM11-1a growth modifiers, primary screen, strain RM11-1a, OD600, basal, 24 h (AID 1177); conditions: OD600, 24 h, higher = more signal, called active from +8 up or from −8 down;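 also: cultures grown under basal conditions with no added stressor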
# [15] = E. coli acrAB mutant growth effects, primary screen, E. coli filamentation inducers, strain DRC39, OD650, 24 h (AID 1178); conditions: higher = more signal, called active from +8 up or from −8 down;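 also: growth measured as culture turbidity by optical density at 650 nm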
# [16] = E. coli acrAB mutant growth effects, primary screen, E. coli filamentation inducers, strain DRC39, OD650, 48 h (AID 1179);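 also: screen aims at cell division blockers that make cells filament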; conditions: E. coli DRC39 delta-acrAB growth, higher = more signal, called active from +8 up or from −8 down
# [17] = RPMI8226 myeloma cell viability, profiling panel, resazurin fluorescence, basal, 24 h, PK04 Diversity Set (AID 1180); conditions: higher = more signal;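 also: RPMI8826 multiple myeloma cell line at 5000 cells per well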
# [18] = molecular target: E3 ubiquitin-protein ligase XIAP (Homo sapiens) (UniProt P98170); test: XIAP binders, primary screen, biophysical, small-molecule microarray, fluorescence 635 nm (AID 1181); conditions: small-molecule microarray binding, higher = more signal;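 also: score merges 667 nm emission and signal to noise over triplicate slides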
# Chain of E3 ubiquitin-protein ligase XIAP (Homo sapiens) (P98170 whole entry, looked up): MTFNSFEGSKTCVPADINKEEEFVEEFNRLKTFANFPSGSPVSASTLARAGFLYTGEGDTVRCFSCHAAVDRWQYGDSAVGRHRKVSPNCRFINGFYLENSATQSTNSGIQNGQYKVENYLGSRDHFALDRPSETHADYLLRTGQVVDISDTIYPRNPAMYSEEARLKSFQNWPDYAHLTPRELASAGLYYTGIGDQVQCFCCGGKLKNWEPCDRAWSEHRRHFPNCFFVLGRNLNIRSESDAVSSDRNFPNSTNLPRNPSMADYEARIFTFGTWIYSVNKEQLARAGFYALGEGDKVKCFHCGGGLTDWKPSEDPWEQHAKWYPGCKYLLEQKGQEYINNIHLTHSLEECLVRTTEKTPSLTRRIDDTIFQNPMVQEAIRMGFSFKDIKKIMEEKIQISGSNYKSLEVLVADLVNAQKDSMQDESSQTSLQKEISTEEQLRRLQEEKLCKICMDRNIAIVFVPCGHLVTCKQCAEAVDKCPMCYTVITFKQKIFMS
# [19] = tested on: XIP peptide (Xip251-270) binding; test: small-molecule binders of XIP peptide, primary screen, biochemical, small-molecule microarray, fluorescence 635/667 nm, 0.1 µg/mL protein (AID 1182); conditions: fluorescent protein binding, 635 nm, higher = more signal, called active from +8 up or from −8 down
# XIP peptide (Xip251-270) = test: small-molecule binders of XIP peptide, primary screen, biochemical, small-molecule microarray, fluorescence 635/667 nm, 0.5 µg/mL protein (AID 1183); conditions: small-molecule microarray binding, fluorescence 635 nm; higher = more signal
Compound,z-score [1],z-score [2],z-score [3],z-score [4],z-score [5],z-score [6],z-score [7],z-score [8],z-score [9],z-score [10],z-score [11],z-score [12],composite z-score [13],z-score [14],z-score [15],z-score [16],z-score [17],composite z-score [18],composite z-score [19],composite z-score (XIP peptide (Xip251-270))
COC(=O)C(CC#Cc1ccc2c(c1)[C@]1(C(=O)N2)[C@H](C(N)=O)[C@H]2C(=O)O[C@H](c3ccccc3)[C@H](c3ccccc3)N2[C@@H]1c1ccc(O)cc1)C(=O)OC,0.915,0.72,0.555,-1.42,-2.22,-0.2 (inactive),-1.17,1.25,1.16 (inactive),0.259,-1.26 (inactive),1.52 (inactive),-0.0538 (inactive),0.208 (inactive),0.105 (inactive),0.572 (inactive),1.27,0.0239,1.07 (inactive),-1.13
C=CCN1C(=O)[C@@]2(O[C@@H](CCO)[C@H]([Si](C)(C)c3ccc(OC)cc3)[C@H]2C)c2cc(N(C=O)c3ccccc3)ccc21,0.412,-4.73,-2.68,-4.39,-2.22,1.53 (inactive),-1.05,-2.14,-4.7 (inactive),-6.2,-0.425 (inactive),-8.88 (active),-0.459 (inactive),-0.592 (inactive),2.62 (inactive),1.81 (inactive),-6.21,-0.0203,0.527 (inactive),0.345
O=C1c2ccccc2C(=O)c2cc([C@H]3Oc4ccccc4S(=O)(=O)N4CCC[C@@H]34)ccc21,1.07,0.158,-2.6,0.558,2.04,0.282 (inactive),0.103,-0.752,0.623 (inactive),1.62,-2.8 (inactive),0.566 (inactive),0.342 (inactive),-1.5 (inactive),2.89 (inactive),1.21 (inactive),0.476,0.0374,-1.15 (inactive),-1.82
COCCOC(=O)N1C(=O)[C@@]2(c3cc(C#CCCO)ccc31)[C@H](c1ccccc1OCCO)N1[C@H](c3ccccc3)[C@H](c3ccccc3)OC(=O)[C@H]1[C@@H]2C(=O)NC[C@H](O)c1ccccc1,0.915,-0.527,-0.377,-1.11,0.278,1.96 (inactive),-0.73,-1.3,1.56 (inactive),1.43,-0.769 (inactive),0.716 (inactive),-0.375 (inactive),-0.404 (inactive),2.24 (inactive),2.23 (inactive),0.433,-0.0446,0.533 (inactive),0.705
NC(=O)N1C(=O)C2C(C1=O)C1C=C(c3ccc(CO)cc3)C2C(C2CC2)N1Cc1cc2c(cc1Br)OCO2 (stereo not given),1.32,-0.282,-0.767,-1.11,1.26,1.44 (inactive),-0.3,0.463,0.761 (inactive),0.627,-3.17 (inactive),0.814 (inactive),-0.692 (inactive),-1.02 (inactive),1.36 (inactive),0.422 (inactive),0.298,-0.143,1.06 (inactive),-0.673
C=CCNC(=O)[C@H]1[C@@H]2C(=O)O[C@@H](c3ccccc3)[C@@H](c3ccccc3)N2[C@@H](c2ccc(OCCO)cc2)[C@]12C(=O)Nc1ccc(C#CCCO)cc12,2.12,1.05,0.416,0.364,0.355,0.815 (inactive),-0.307,0.128,0.865 (inactive),-0.0836,-0.0378 (inactive),0.806 (inactive),0.0436 (inactive),1.25 (inactive),0.645 (inactive),0.499 (inactive),1.28,-0.0371,0.331 (inactive),0.81
COc1ccc(C#Cc2ccc3c(c2)[C@]2(C(=O)N3)[C@H](c3ccc(O)cc3)N3[C@H](c4ccccc4)[C@H](c4ccccc4)OC(=O)[C@H]3[C@@H]2C(=O)N2CCN(c3ncccn3)CC2)cc1,1.37,0.385,-0.233,-0.474,-0.16,1.57 (inactive),-0.719,0.463,0.682 (inactive),-0.169,0.0719 (inactive),0.95 (inactive),0.848 (inactive),0.537 (inactive),0.0488 (inactive),0.255 (inactive),1.19,-0.0062,1.62 (inactive),0.388
CCCC[C@@H](O)C1=C(C)C[C@H]2C(=O)N(C)C(=O)[C@H]2[C@H]1CO,-0.552,0.257,0.0991,-0.0268,1.2,1.01 (inactive),-0.363,0.613,0.199 (inactive),0.648,-3.48 (inactive),0.987 (inactive),0.312 (inactive),-1.09 (inactive),2.71 (inactive),1.75 (inactive),1.03,0.0769,0.627 (inactive),0.586
CC(C)C(CO)N1C(=O)[C@@H]2[C@H]3C(=O)OCC=C[C@H]3OC23C=CCN(Cc2ccccc2)C(=O)[C@@H]13 (stereo not given in full),0.651,-0.384,0.33,0.0894,0.341,0.232 (inactive),0.159,1.96,-0.077 (inactive),0.25,-1.57 (inactive),0.699 (inactive),-0.429 (inactive),-0.752 (inactive),1.53 (inactive),1.03 (inactive),0.359,0.411,-0.433 (inactive),-1.18
C=CCNC(=O)[C@@H]1[C@H]2C(=O)O[C@H](c3ccccc3)[C@H](c3ccccc3)N2[C@H](c2ccc(O)cc2)[C@@]12C(=O)N(C(=O)OCCOC)c1ccc(C#Cc3ccc(OC)cc3)cc12,1.24,0.216,-1.58,-2.52,-0.914,3.45 (inactive),-0.351,0.0591,0.834 (inactive),-0.35,-0.468 (inactive),0.699 (inactive),0.21 (inactive),0.964 (inactive),0.236 (inactive),0.83 (inactive),0.804,0.14,0.688 (inactive),0.656
O=C1O[C@H](c2ccccc2)[C@H](c2ccccc2)N2[C@H]1[C@@H](C(=O)Nc1nc3ccccc3s1)[C@]1(C(=O)Nc3ccc(C#CCCO)cc31)[C@H]2c1ccccc1OCCO,1.87,0.383,-1,-0.198,-2.75,1.18 (inactive),-0.8,-1.16,0.411 (inactive),0.253,0.243 (inactive),0.228 (inactive),-0.244 (inactive),1.07 (inactive),0.381 (inactive),0.391 (inactive),-0.914,0.15,1.52 (inactive),0.732
COC(=O)C1=CC(CCCO)=CC(C2CC2)N(Cc2cc3c(cc2Br)OCO3)C=C1C(=O)OC (stereo not given),1.19,0.489,0.0635,0.627,1.1,0.857 (inactive),-0.147,1.28,0.565 (inactive),0.365,-1.81 (inactive),1.06 (inactive),-0.509 (inactive),-0.847 (inactive),0.489 (inactive),-0.0093 (inactive),1.45,0.295,1.68 (inactive),0.0315
C=C(COC)C(=O)CC[C@H](OC(=O)c1ccccc1-c1ccccc1C(=O)O)c1ccccc1OCCO,0.819,-0.927,-1.41,0.0361,0.618,0.819 (inactive),-0.437,0.24,0.283 (inactive),0.365,-1.26 (inactive),0.732 (inactive),-1.46 (inactive),-0.524 (inactive),1.54 (inactive),0.515 (inactive),0.439,-0.111,1.43 (inactive),0.356
C=C(CCCC)/C(=C/C[C@H](OC(=O)c1ccncc1)c1ccc(CO)o1)c1cnc2ccccc2c1,0.87,-0.76,-2.31,0.117,0.265,1.03 (inactive),0.519,-0.656,0.274 (inactive),0.921,-1.7 (inactive),0.511 (inactive),-6.96 (inactive),-0.716 (inactive),1.67 (inactive),1.01 (inactive),0.874,-0.105,0.291 (inactive),0.413
C=CCC(OC(C)=O)[C@@H]1[C@@H](N(Cc2ccc(-c3cccc(C(F)(F)F)c3)o2)C(=O)c2ccc(-c3ccccc3)cc2)c2cc(OCCCO)ccc2N1C(=O)Cc1ccc(OC)cc1 (stereo not given in full),0.935,1.29,1.18,0.72,3.72,0.0243 (inactive),-0.598,1.36,0.797 (inactive),0.421,0.0438 (inactive),1.29 (inactive),0.0258 (inactive),-0.93 (inactive),1.98 (inactive),1.21 (inactive),1.32,-0.0525,0.163 (inactive),-0.653
COCCOC(=O)N1C(=O)[C@@]2(c3cc(C#CCNC(N)=O)ccc31)[C@H](c1ccccc1OCCO)N1[C@H](c3ccccc3)[C@H](c3ccccc3)OC(=O)[C@H]1[C@@H]2C(=O)Nc1nc2ccccc2s1,1.32,-0.272,-1.56,0.501,-2.92,1.04 (inactive),-1.06,-1.32,0.627 (inactive),0.0177,-0.267 (inactive),1.22 (inactive),-0.183 (inactive),1.17 (inactive),-0.17 (inactive),0.599 (inactive),1.39,0.396,-0.377 (inactive),0.501
O=C(N1CCCCC1)[C@@]1(Cc2ccccc2)N=C(c2ccc(OCCCO)cc2)O[C@H]1c1ccccc1,1.33,-2.47,-3.48,-3.78,-1.61,0.804 (inactive),-0.982,-2.56,0.935 (inactive),0.569,-0.635 (inactive),-3.06 (inactive),0.31 (inactive),0.895 (inactive),1.97 (inactive),0.242 (inactive),-5.21,-0.0448,0.764 (inactive),0.66
CC(C)CCC[C@@H](C)[C@H]1CC[C@@]2(C)C3=C(CC[C@]12C)[C@@]1(C)CC[C@H](OC(=O)CCl)C(C)(C)C1CC3 (stereo not given in full),0.155,1.17,0.405,0.895,1.58,-0.207 (inactive),-0.493,1.07,0.96 (inactive),1.16,-0.795 (inactive),0.33 (inactive),0.141 (inactive),-0.249 (inactive),2.93 (inactive),1.59 (inactive),0.444,0.106,0.133 (inactive),0.174
